Here are results for 26 compounds from the supplement of paper PMC12340641.

The target of test [1] is IKZF1 (dCK*-IKZF1 fusion in HEK293FT) (UniProt Q13422). In words: inhibition of IKZF1 HTRF signal (DMSO = 0%, pomalidomide 10 uM = 100%); higher = lower IKZF1 protein level. The following applies: compound concentration: 5 uM, overnight (~20 h). In a few lines:
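Compound was tested at 5 μM in single wells on HEK293FT cells (2000/well, 384-well) stably carrying an IKZF1 fusion, overnight at 37 °C. Total IKZF1 was measured in lysates with a commercial HTRF antibody kit as the background-subtracted 665/620 nm time-resolved FRET ratio. The reported figure is percent inhibition of IKZF1 signal, scaled per plate between vehicle and a reference degrader. The vehicle anchor was 0% and the degrader anchor 100%.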
A general note: In TR-FRET formats the signal depends on donor and acceptor labels being close together.

The next test deals with HEK293FT dCK*-only. In words: relative growth in counter assay (no AraC = 100%, AraC + DMSO = 0%); higher = more growth rescue independent of IKZF1. The following applies: compound concentration: 5 uM; AraC concentration: 0.3 uM; overnight pretreatment + 4 days AraC. In short, it runs like this:
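For this counter assay, relative growth was normalised on each plate to two kinds of reference wells. HEK293FT cells expressing only an engineered kinase construct (300/well, 384-well) were treated with 5 μM compound 2 h after seeding, then after overnight at 37 °C with a nucleoside suicide substrate at 0.3 μM plus medium for 4 days. On day 5, Hoechst 33342-stained nuclei were counted by imaging, taking wells without suicide substrate as 100% and substrate plus vehicle as 0%.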

Another test has as its system HEK293FT dCK*-IKZF1. Nature of the test: relative growth recovery (pomalidomide 10 uM = 100%, DMSO = 0%); higher = more growth rescue (IKZF1 fusion degradation). Particulars: compound concentration: 5 uM; AraC concentration: 0.3 uM; overnight pretreatment + 4 days AraC. In short, it runs like this:
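HEK293FT cells stably expressing an engineered deoxycytidine kinase–IKZF1 fusion were seeded at 300 per well in 384-well plates and given 5 μM compound 2 h later. After overnight incubation at 37 °C, a nucleoside suicide substrate at 0.3 μM was added with medium for 4 days, and on day 5 Hoechst 33342-stained nuclei were counted by whole-well imaging. Growth recovery was normalised per plate between a reference degrader and vehicle, set to 100% and 0% respectively, and the values are means of duplicates run on different days.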

Sequence of IKZF1 (dCK*-IKZF1 fusion in HEK293FT) (Q13422 whole entry, looked up, the tested form may be a part): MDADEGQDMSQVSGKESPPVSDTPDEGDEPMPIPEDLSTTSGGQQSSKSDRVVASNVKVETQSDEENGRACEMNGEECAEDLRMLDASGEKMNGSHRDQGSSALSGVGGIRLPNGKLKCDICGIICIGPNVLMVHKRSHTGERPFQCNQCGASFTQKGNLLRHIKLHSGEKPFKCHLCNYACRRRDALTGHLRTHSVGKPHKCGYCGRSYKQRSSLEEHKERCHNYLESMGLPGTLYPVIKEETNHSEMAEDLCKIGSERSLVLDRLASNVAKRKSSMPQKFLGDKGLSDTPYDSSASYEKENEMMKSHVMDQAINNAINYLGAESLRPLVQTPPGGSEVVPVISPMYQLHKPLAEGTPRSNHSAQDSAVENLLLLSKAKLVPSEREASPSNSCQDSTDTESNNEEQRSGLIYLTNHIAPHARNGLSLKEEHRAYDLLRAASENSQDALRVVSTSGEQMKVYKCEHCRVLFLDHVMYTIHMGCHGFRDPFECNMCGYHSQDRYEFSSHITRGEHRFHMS

For `CCN(CC)CCCN(c1ccccc1)C1Cc2ccccc2C1` [aprindine], the “inhibition of IKZF1 HTRF signal” value in test [1] worked out at 2.2%. Besides, in the test with HEK293FT dCK*-only, the “relative growth in counter assay” value was 4.05%. Also, the relative growth recovery in the test with HEK293FT dCK*-IKZF1 stood at 1.23%.
For `Nc1ncnc2c1c(-c1cnc3[nH]ccc3c1)nn2C1CCCC1`, in that order: -13.8%, -33.6% and -11.3%.
On the same counts, the results for `COc1ccc(NS(=O)(=O)c2ccc(N)cc2)nn1` are -33.3%, -4.98% and -1.8%.
For `CN(Cc1cnc2nc(N)nc(N)c2n1)c1ccc(C(=O)NC(CCC(=O)O)C(=O)O)cc1` (stereo not drawn) [Methotrexate], in that order: -46%, -30.3% and -9.97%.
Turning to `CC1CC(OC(=O)C(O)c2ccccc2)CC(C)(C)C1` (stereo not drawn), the “inhibition of IKZF1 HTRF signal” value in test [1] was -11.2%. The “relative growth in counter assay” value in the test with HEK293FT dCK*-only amounted to 0.99%. In the test on HEK293FT dCK*-IKZF1, the relative growth recovery was -2.85%.
For `Clc1cccc(Cl)c1CSc1nnc(-c2cnccn2)s1` [yoda-1], in that order: 3.26%, -3.89% and -4.05%.
For `CC1(C)C(/C=C/C=C/C=C/C=C2/N(CCCCS(=O)(=O)[O-])c3ccc4ccccc4c3C2(C)C)=[N+](CCCCS(=O)(=O)[O-])c2ccc3ccccc3c21` [Cardiogreen], in that order: -28.9%, -5.7% and 0.4%.
On the same counts, the results for `COc1cc([C@@H]2c3cc4c(cc3[C@@H](O[C@@H]3O[C@@H]5CO[C@@H](C)O[C@H]5[C@H](O)[C@H]3O)[C@H]3COC(=O)[C@H]23)OCO4)cc(OC)c1O` [Etoposide] are -29.2%, -34.7% and -12.5%.
With `FC(F)(F)c1ccccc1-c1cc(C(F)(F)F)c2[nH]c(C3=NOC4(CCCCC4)C3)nc2c1`, in test [1], the “inhibition of IKZF1 HTRF signal” value worked out at 28.1%. In addition, the “relative growth in counter assay” value with HEK293FT dCK*-only is -7.93%. For the same compound, the relative growth recovery in the test on HEK293FT dCK*-IKZF1 was -3.06%.
For `CNC[C@H](O)c1ccc(O)c(O)c1` [Epinephrine (L-(-)-Epinephrine-(+)-Bitartrate)], in that order: -25.3%, -10.5% and -3.19%.
Take `CNC[C@H](O)c1ccc(O)c(O)c1`: in test [1], the “inhibition of IKZF1 HTRF signal” value is -26.9%. In the test on HEK293FT dCK*-only, the “relative growth in counter assay” value is -15.6%. Also, the relative growth recovery in the test on HEK293FT dCK*-IKZF1 is -7%.
On the same counts, the results for `C=C1/C(=C/C=C2\CCC[C@]3(C)[C@@H]([C@H](C)/C=C/[C@@H](C)C(C)C)CC[C@@H]23)C[C@@H](O)C[C@@H]1O` [Doxercalciferol (Hectorol)] are -23%, 1.09% and 2.85%.
On the same counts, the results for `CN(C)c1ccc2c(c1)Sc1cc(N(C)C)ccc1N2.CS(=O)(=O)O` [Leucomethylene blue (Mesylate)] are -24.1%, -19.7% and -10.3%.
For `C=CC(=O)c1ccc2ccccc2c1` [JAK3-inhibitor-V], in that order: -28.5%, -15.1% and 0.695%.
For the compound `Oc1c(Cl)cc(Cl)c2cccnc12`, the “inhibition of IKZF1 HTRF signal” value in test [1] was -21.5%. Also, in the test on HEK293FT dCK*-only, the “relative growth in counter assay” value was -3.56%. Moreover, in the test with HEK293FT dCK*-IKZF1, the relative growth recovery is -0.1%.
As to `NC(=O)c1ccc[n+]([C@@H]2O[C@H](COP(=O)(O)OP(=O)(O)OC[C@H]3O[C@@H](n4cnc5c(N)ncnc54)[C@H](O)[C@@H]3O)[C@@H](O)[C@H]2O)c1`, the “inhibition of IKZF1 HTRF signal” value in test [1] was -23.1%. For the same compound, the “relative growth in counter assay” value in the test on HEK293FT dCK*-only worked out at 5.09%. For the same compound, the relative growth recovery in the test on HEK293FT dCK*-IKZF1 worked out at 1.08%.
Take `c1ccc(-c2ccc(C(c3ccccc3)n3ccnc3)cc2)cc1` (stereo not drawn): in test [1], the “inhibition of IKZF1 HTRF signal” value came out at 17.6%. Besides, the “relative growth in counter assay” value in the test on HEK293FT dCK*-only is 3.99%. In the test on HEK293FT dCK*-IKZF1, the relative growth recovery is -0.555%.
For `c1ccc(C(NCCNC(c2ccccc2)c2ccccc2)c2ccccc2)cc1`, in that order: -1.32%, 3.27% and 3.32%.
On to `CO[C@H]1C[C@@H]2CC[C@@H](C)[C@@](O)(O2)C(=O)C(=O)N2CCCC[C@H]2C(=O)O[C@H]([C@H](C)C[C@@H]2CC[C@@H](O)[C@H](OC)C2)CC(=O)[C@H](C)/C=C(\C)[C@@H](O)[C@@H](OC)C(=O)[C@H](C)C[C@H](C)/C=C/C=C/C=C/1C` [Rapamycin], for which the “inhibition of IKZF1 HTRF signal” value in test [1] is -24.4%. The “relative growth in counter assay” value with HEK293FT dCK*-only was -20.8%. In addition, the relative growth recovery with HEK293FT dCK*-IKZF1 was -7.58%.
On to `CCN(CC)c1ccc(C(=C2C=CC(=[N+](CC)CC)C=C2)c2ccccc2)cc1` [Brilliant Green], for which the “inhibition of IKZF1 HTRF signal” value in test [1] came out at 79.8%. The “relative growth in counter assay” value with HEK293FT dCK*-only is -35%. In addition, the relative growth recovery in the test with HEK293FT dCK*-IKZF1 was -14.4%.
On the same counts, the results for `CN(C)c1ccc2nc3ccc(N(C)C)cc3[s+]c2c1` are 56.3%, -29.4% and -11.5%.
On the same counts, the results for `CN1C(=O)CC(C)(c2ccccc2)C1=O` (stereo not drawn) are 19.8%, 7.33% and 3%.
On to `Oc1c(Cl)cc(Cl)c(Cl)c1Cc1c(O)c(Cl)cc(Cl)c1Cl`, for which the “inhibition of IKZF1 HTRF signal” value in test [1] was -36%. Also, the “relative growth in counter assay” value in the test with HEK293FT dCK*-only was -1.16%. Besides, the relative growth recovery with HEK293FT dCK*-IKZF1 was determined as 0.025%.
On the same counts, the results for `Nc1ccc(-c2nc3ccc(-c4nc5ccc(N)cc5[nH]4)cc3[nH]2)cc1` are 1.33%, -6.2% and -2.58%.
Regarding `COc1cc([C@@H]2c3cc4c(cc3[C@@H](O[C@@H]3O[C@@H]5CO[C@@H](C)O[C@H]5[C@H](O)[C@H]3O)[C@H]3COC(=O)C23)OCO4)cc(OC)c1O` (stereo partly drawn) [Etoposide], the “inhibition of IKZF1 HTRF signal” value in test [1] is -10.2%. Besides, the “relative growth in counter assay” value in the test with HEK293FT dCK*-only was -34.7%. The relative growth recovery with HEK293FT dCK*-IKZF1 is -12.9%.
On to `Cc1cc([C@H](C(=O)N2C[C@H](O)C[C@H]2C(=O)N[C@@H](CC(=O)N2CCC(C#Cc3ccc(C(=O)N[C@H]4C(C)(C)[C@H](Oc5ccc(C#N)c(Cl)c5)C4(C)C)cc3)CC2)c2ccccc2)C(C)C)on1`, for which the “inhibition of IKZF1 HTRF signal” value in test [1] is 9.95%. For the same compound, the “relative growth in counter assay” value in the test with HEK293FT dCK*-only is 5.85%. Also, the relative growth recovery in the test with HEK293FT dCK*-IKZF1 is -0.74%.
